Composite z-score data for 35 compounds are collected here from PubChem BioAssay.

The target of this assay is Torsin-1A (Homo sapiens) (UniProt O14656). In words: torsin A binders from cell lysate, primary screen, small-molecule microarray, wild-type, 635/667 nm (AID 1149). Particulars: COS7 hTOR1A-WT lysate, 635 nm fluorescence, higher = more signal.
Sequence of Torsin-1A (Homo sapiens) (O14656 whole entry, looked up): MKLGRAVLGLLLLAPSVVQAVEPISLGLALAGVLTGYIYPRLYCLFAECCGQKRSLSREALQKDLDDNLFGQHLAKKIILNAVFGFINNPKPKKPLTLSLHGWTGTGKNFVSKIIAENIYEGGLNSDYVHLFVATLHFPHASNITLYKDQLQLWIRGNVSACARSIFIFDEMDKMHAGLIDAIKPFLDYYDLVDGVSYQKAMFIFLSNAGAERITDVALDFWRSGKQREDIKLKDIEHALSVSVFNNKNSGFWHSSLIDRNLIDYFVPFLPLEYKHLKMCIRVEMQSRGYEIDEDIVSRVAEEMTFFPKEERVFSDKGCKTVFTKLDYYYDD
Compound `CC(C)Cc1ccc(CN2CC[C@@H](NC(=O)Nc3ccccc3)C2)cc1` came in with a composite z-score of 0.257.

With `CC(C)C[C@@H]1NC(=O)[C@@H]2C[C@H](C(=O)NCCCCN(C)C)[C@H](c3cccc(OCCO)c3)N2C1=O`, the composite z-score is 0.352.

Consider `CC1CC/C=C\[C@H]2OC34C=CCN(C(C)C)C(=O)[C@H]3N(CCCCCCO)C(=O)[C@@H]4C2C(=O)O1` (stereo not given in full), for which the composite z-score was -1.83.

`COc1ccc(CCNC(=O)[C@@]2(Sc3ccc(C)cc3)CC(=O)N(C3Cc4ccccc4C3)[C@@H]2c2ccc(CO)cc2)cc1` yielded a composite z-score of 0.285.

In turn, `COc1ccc(-c2nc(-c3ccccc3)c3c(c2C)CO[Si]3(C(C)C)C(C)C)cn1` registered a composite z-score of 0.14.

`CCCC[C@@H]1C[C@H]1[C@@H](NC(=O)c1cccs1)c1ccc(C(F)(F)F)cc1` came in with a composite z-score of -0.848.

`CN1C(=O)C2C=CC(C(O)c3ccc(F)cc3)N(Nc3ccccc3)C2C1=O` (stereo not given) came in with a composite z-score of -0.319.

In turn, `OCC1CC(c2ccccc2)=NO1` (stereo not given) yielded a composite z-score of 0.99.

Take `COC1OC[C@]2(C)[C@H]3C4=C(CN2C(=O)OC(C)(C)C)[C@H](C)C(CO)C(CO)C4CC[C@@H]13` (stereo not given in full): the composite z-score stood at 0.288.

`NCCCCCCNC(=O)[C@@H]1C[C@@H]2C(=O)N[C@@H](CCCCN)C(=O)N2[C@@H]1c1cccc(OCCO)c1` displayed a composite z-score of -0.324.

In the case of `CCOC(=O)C1=C[C@@H](c2ccccc2)N(S(=O)(=O)c2ccc(C)cc2)[C@H]1c1ccccc1Cl`, the composite z-score came out at 0.888.

For the compound `CCOc1cc(C(O)C2C=CC3C(=O)N(c4ccccc4)C(=O)C3N2Nc2ccc(C#N)cc2)ccc1O` (stereo not given), the composite z-score was determined as 0.258.

Turning to `CCCCCCCCCCC(O)C1C=CC2C(=O)N(C)C(=O)C2N1NC(=O)OC(C)(C)C` (stereo not given), the composite z-score is -0.436.

On to `NCCCCCNC(=O)[C@@H]1C[C@@H]2C(=O)NCC(=O)N2[C@@H]1c1cccc(OCCO)c1`, for which the composite z-score is 0.666.

The compound `[N-]=[N+]=NCc1ccccc1[C@H]1OC(c2ccc(OCCCO)cc2)=N[C@@]1(CCS(=O)(=O)c1ccccc1)C(=O)N1CCCCC1` registered a composite z-score of 0.827.

`CCOC(=O)C[C@H]1[C@H](OC(=O)c2ccccc2-c2ccccc2)[C@@H](NC(=O)c2ccc(-c3ccccc3)cc2)c2cc(OCCCO)ccc2N1C(=O)c1ccc2ccccc2n1`: the composite z-score is 0.306.

With `CCCCCCc1nc(C2CC2)cc2c1[Si](C(C)C)(C(C)C)OC2`, the composite z-score is -0.522.

The compound `O=C1C[C@@](C(=O)NCCN2CCOCC2)(c2ccc([N+](=O)[O-])cc2)[C@@H](c2ccc(CO)cc2I)N1C1CCCCC1` had a composite z-score of -0.308.

In turn, `COC(=O)[C@@]1(Cc2ccc(OC)cc2)[C@H]2c3cc(C(=O)N4CCCC4)n(Cc4c(-c5ccccc5)noc4C)c3C[C@H]2CN1C(=O)c1ccccc1` yielded a composite z-score of 1.27.

Turning to `CC(C)(C)N1CC=CC23O[C@@H]4C=CCCOC(=O)C4[C@H]2C(=O)N(CCO)[C@@H]3C1=O` (stereo not given in full), the composite z-score is -0.102.

For `O=C1O[C@@H](c2ccccc2)[C@@H](c2ccccc2)N2[C@@H](c3ccccc3OCCO)[C@]3(C(=O)Nc4ccc(C#CCCO)cc43)[C@@H](C(=O)N3CCCCCCC3)[C@H]12`, the composite z-score stood at 3.06.

`CO[C@]12C=C(Br)[C@@H](C[C@@H]1c1cccc(C)c1)[C@@]1(CO1)C2=O` came in with a composite z-score of -0.436.

On to `O=C1C2C=CC(C(O)c3ccccc3)N(Nc3ccccc3F)C2C(=O)N1c1ccccc1` (stereo not given), for which the composite z-score is -0.292.

`CC[C@H]1C2=C3C(CC[C@H]4C(OCc5ccc(F)cc5C(F)(F)F)OC[C@](C)([C@@H]34)N(C(=O)OC(C)(C)C)C2)C(COC)C1COC` (stereo not given in full) registered a composite z-score of -0.0927.

`Cc1ccc(S[C@]2(C(=O)O)CC(=O)N(C3Cc4ccccc4C3)[C@@H]2c2ccc(CO)cc2)cc1` returned a composite z-score of 0.794.

`COc1ccc(NC(=O)O[C@H]2[C@H](OC(=O)Nc3ccccc3)[C@@H](OC(=O)Nc3ccccc3)[C@@H](OC)O[C@@H]2CO)cc1` yielded a composite z-score of 0.66.

Consider `CCCC[C@@H]1C[C@H]1[C@@H](NC(=O)Cc1ccccc1)c1ccc(-c2ccccc2)cc1`, for which the composite z-score was -0.369.

Consider `N#Cc1ccc(NN2C(C(O)c3ccc(F)cc3)C=CC3C(=O)N(c4ccccc4)C(=O)C32)cc1` (stereo not given), for which the composite z-score was determined as 0.0271.

In the case of `[N-]=[N+]=NCc1ccccc1C[C@]1(C(N)=O)N=C(c2ccc(OCCCO)cc2)O[C@H]1c1ccccc1`, the composite z-score worked out at 0.851.

In turn, `COCCCNC(=O)[C@@]1(Cc2ccccc2N=[N+]=[N-])N=C(c2ccc(OCCCO)cc2)O[C@H]1c1ccccc1` showed a composite z-score of 3.67.

`CN(C)CCCNC(=O)[C@@H]1c2ccccc2C(=O)N(Cc2ccccc2Cl)[C@H]1c1ccc(CO)cc1` had a composite z-score of 1.59.

`C=C(/C(=C/C[C@H](OC(=O)c1ccncc1)c1ccc(CO)o1)c1cc(C(=O)OC)ccc1OC)C(C)C` registered a composite z-score of 1.3.

`C=CCC(OC(C)=O)[C@@H]1[C@@H](N(Cc2ccc(-c3cccc(C(F)(F)F)c3)o2)C(=O)c2ccc(-c3ccccc3)cc2)c2cc(OCCCO)ccc2N1C(=O)c1ccc2ccccc2n1` (stereo not given in full) had a composite z-score of -0.48.

As for `CCCCN1CC=CC23O[C@@H]4/C=C\CCC(C)OC(=O)C4[C@H]2C(=O)N(C(CO)C(C)C)[C@@H]3C1=O` (stereo not given in full), the composite z-score came to 0.624.

Compound `[N-]=[N+]=Nc1ccccc1[C@H]1OC(c2ccc(OCCCO)cc2)=N[C@@]1(Cc1ccccc1)C(=O)N1CCCCC1` displayed a composite z-score of 0.728.
